# According to PMC7819943, “Rice protein-binding microarrays: a tool to detect cis-acting elements near promoter regions in rice”:
# The full ranking holds about 68,000 sequences; the median of “fluorescence intensity (a.u.)” is about 9,100, and the highest 2% start at about 16,000. Shown is part of a subset that was picked to be rich in the highest values.
# Target: OsWRKY34 (Oryza sativa, UniProt Q0JBA9 1-250)
# Assay: protein-binding microarray (RPBM); PBS, 2% BSA, 51.3 ng/ul salmon testes DNA, 50 uM zinc acetate, 200 nM TF, 25 C, 1 h; high values mean tight binding
# Conditions: protein: recombinant; tags: N-terminal polyhistidine and DsRed monomer fusion (pET32a); label: CyDye5-dUTP incorporated in the synthesized complementary strand; 3' TTTTT single-stranded linker to array surface; dsDNA, one strand shown
# Summary of the method: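 In PBS with 2% BSA, salmon testes DNA and 50 µM zinc acetate, 200 nM protein was incubated on a custom Agilent array at 25 °C for 1 h and then washed off. The array had been made double-stranded by primer extension with Cy5-dUTP and blocked with 2% BSA. The proteins were transcription factors fused N-terminally to polyhistidine and DsRed, expressed in E. coli BL21-CodonPlus and purified on Ni–NTA. The binding signal is per-feature fluorescence intensity (arbitrary units) from an Axon 4000B scanner.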
# OsWRKY34, sequence (Q0JBA9 entry or part of it): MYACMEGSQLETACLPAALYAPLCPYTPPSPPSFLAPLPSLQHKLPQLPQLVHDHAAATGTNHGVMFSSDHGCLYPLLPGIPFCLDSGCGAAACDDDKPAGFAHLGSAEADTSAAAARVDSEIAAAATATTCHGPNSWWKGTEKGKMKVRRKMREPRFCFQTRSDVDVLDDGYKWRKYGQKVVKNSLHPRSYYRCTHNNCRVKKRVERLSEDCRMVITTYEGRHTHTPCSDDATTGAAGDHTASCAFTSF
row,Sequence,binding signal
1,TTTGTGTAACCGATATGTGGGCCCCACATATTTTATTATTCGGAGTCACCTAGTGCAG,9030 fluorescence intensity (a.u.)
2,GCCGTATTTGTTTTTTTGGGATTTGGGGTTTGGATACTTGCGGAGTCACCTAGTGCAG,18700 fluorescence intensity (a.u.)
3,TTCCTTTTTCTATTTTTGGAATTTATTTTAATTTTTATTTCGGAGTCACCTAGTGCAG,8910 fluorescence intensity (a.u.)
4,TCTTTGTTTCCCGCGTTTTGTTGGGGATTCGATTTTCGGGCGGAGTCACCTAGTGCAG,11100 fluorescence intensity (a.u.)
5,TAGCTAGCTCTTGTACAGGTTTCCTCACCTGCTGTATCGACGGAGTCACCTAGTGCAG,8060 fluorescence intensity (a.u.)
6,TTTGTGGGTGGTTTTGGGCTAAAGATTCCGTTTCTTTCGACGGAGTCACCTAGTGCAG,9250 fluorescence intensity (a.u.)
7,TGCGTACACTCCTTTGAAACCCCATTGCTATGTAGACAATCGGAGTCACCTAGTGCAG,8020 fluorescence intensity (a.u.)
8,GGATTGGTTTTGAGATTGTTCTGTCAGATGGGGATTGTTTCGGAGTCACCTAGTGCAG,12700 fluorescence intensity (a.u.)
9,GTGGTTTCATCTATTTTGTGTTGTTTACTCGTATCTGTTACGGAGTCACCTAGTGCAG,10600 fluorescence intensity (a.u.)
10,GGCGGGGCAGACGGAGGCCGACGGCTGCAGCGGGCTGGGGCGGAGTCACCTAGTGCAG,9010 fluorescence intensity (a.u.)
11,GTGCTCGGCTCCTCTCTCAGTAGCTTGTATGTGTCAGTTGCGGAGTCACCTAGTGCAG,10500 fluorescence intensity (a.u.)
12,GAGGAGAGGCGGGGTGAGACGGGACGGGAGGGTGGCGATGCGGAGTCACCTAGTGCAG,9530 fluorescence intensity (a.u.)
13,TTTCTCACATGTTTGACCATTCGTCTTATTCAAAAATTTTCGGAGTCACCTAGTGCAG,12800 fluorescence intensity (a.u.)
14,CTTTTGCACTCGAGATATTTCATCAGTTCTTGCCATTTCACGGAGTCACCTAGTGCAG,16500 fluorescence intensity (a.u.)
15,GGGTGTGTGCGCATGTGTGTTTGTCGTGTATTAAAAAAAACGGAGTCACCTAGTGCAG,9130 fluorescence intensity (a.u.)
16,CACGTACGCCGCCGTGTCTCATCACGAGCTCGATCGTTTCCGGAGTCACCTAGTGCAG,8240 fluorescence intensity (a.u.)
17,TCCCCATGCCATGCAAAATAAATATCCATATTACCGTTTCCGGAGTCACCTAGTGCAG,8320 fluorescence intensity (a.u.)
18,TAGTTTTGTTTAATTCCTGTCTCGGGTTTGGTTGGTTGCTCGGAGTCACCTAGTGCAG,19100 fluorescence intensity (a.u.)
19,ATCCCGTTGCGTCCCATTTTCCTCGCCCTCGTCGCTAGTTCGGAGTCACCTAGTGCAG,11200 fluorescence intensity (a.u.)
20,TGCCAATGCCAGGGTTTTCGTCGGTTTTACATAAATTAACCGGAGTCACCTAGTGCAG,8500 fluorescence intensity (a.u.)
21,CCATATCGTTTTGACGTTTTTAGTGTAGGTCAATTTATAGCGGAGTCACCTAGTGCAG,8170 fluorescence intensity (a.u.)
22,CGCCGTTGACTTTTTCTCATATGTTTGACCATTCATCTTACGGAGTCACCTAGTGCAG,38900 fluorescence intensity (a.u.)

row,Sequence,binding signal
1,AGCTGCCACAAGCCGAAGGCACGTTGACTTAAAAGAAGCCCGGAGTCACCTAGTGCAG,10700 fluorescence intensity (a.u.)
2,TTGGTGGGCCGTTATTTTGTTTGGGCTGGATTTGCACGTTCGGAGTCACCTAGTGCAG,11700 fluorescence intensity (a.u.)
3,GCTTTGGTCGGTTGGGGTGGGCTGGATGCGCCTCCGCGCTCGGAGTCACCTAGTGCAG,17800 fluorescence intensity (a.u.)
4,GCAACCACTGTCTCGCTCTCCGCCGCCATCGCCGCCGCCGCGGAGTCACCTAGTGCAG,10500 fluorescence intensity (a.u.)
5,ACTCCTCTGCATGCTTTTTTTTTCCCTTCAGTTTCAGTTGCGGAGTCACCTAGTGCAG,11200 fluorescence intensity (a.u.)
6,TGCTGCTGCTGTTGTTCGTGTATTGCTCCATCTGTGCACGCGGAGTCACCTAGTGCAG,9920 fluorescence intensity (a.u.)
7,AAGAGTACGGGTGGGGATGCTTTGGAGTTCACTCCAACTCCGGAGTCACCTAGTGCAG,10300 fluorescence intensity (a.u.)
8,GATCGAATCGAATAGAGTACATTCTCTACAGGGGAGGGGACGGAGTCACCTAGTGCAG,9760 fluorescence intensity (a.u.)
9,TAATTACCTCTCTTTAGTTTTGGGGTATGTGTGCTTGGTTCGGAGTCACCTAGTGCAG,9680 fluorescence intensity (a.u.)
10,GGTTTCGGTTAACTTTTGTGCACACTCGCCAGTGAGAGTTCGGAGTCACCTAGTGCAG,12300 fluorescence intensity (a.u.)
11,AGTTTGTTTTTTTTCTGTCCTTGACATGGCCATTTTGTTACGGAGTCACCTAGTGCAG,9920 fluorescence intensity (a.u.)
12,ATCATTTCGCACATTAACTCTCTCTCTCTCTCTCCATTTTCGGAGTCACCTAGTGCAG,15200 fluorescence intensity (a.u.)
13,GTGTTCATTGCTAGTTGCATTGTGGTTTTCTAGTTAATTACGGAGTCACCTAGTGCAG,9000 fluorescence intensity (a.u.)
14,CCCGCGTCTCGGCCCTCTCCGTCCTCGTTGCTTCCGACGCCGGAGTCACCTAGTGCAG,8780 fluorescence intensity (a.u.)
15,CGCTGCTTCTGATCATCTCCCGTTCTTGCATTCTTCTTCTCGGAGTCACCTAGTGCAG,19400 fluorescence intensity (a.u.)
16,TGGGTTGGGATTTGTGCTTGTTTTTTTTTTTTGTGCGTGTCGGAGTCACCTAGTGCAG,16600 fluorescence intensity (a.u.)
17,CGCCCCTCCCCTTTGGCGCCGCCGCGCCTGCGTTGACCCTCGGAGTCACCTAGTGCAG,8230 fluorescence intensity (a.u.)
18,TTGCTTGTTGATTGATTCGTTTTTGTCAATTTTGAAGTTTCGGAGTCACCTAGTGCAG,8470 fluorescence intensity (a.u.)
19,GTGTGTGGGTGGTGGTATATTTTTTTTCTTTCTCTTGGTTCGGAGTCACCTAGTGCAG,12800 fluorescence intensity (a.u.)
20,CCGTTTCCCGCCGCTGTCTCCCGCCGGAGCCGCCCCTGCTCGGAGTCACCTAGTGCAG,9030 fluorescence intensity (a.u.)
21,GAGGCGGGTGGGCGAGCTCCGGCGGCGGCGGGGTGGCCTTCGGAGTCACCTAGTGCAG,15800 fluorescence intensity (a.u.)
22,TCTTGTTCATTTCTCTCTTGCTCCGGCTCGCCTCGCATCGCGGAGTCACCTAGTGCAG,8300 fluorescence intensity (a.u.)
